We go through 40 compounds from PubChem BioAssay (NCATS).

The structures appear in SMILES notation. Records with an inconclusive call do not appear. Unmarked numbers belong to inactive results. Calls of active or inactive are those of the source. Calls come from the whole dose curve; as a rule, active = well fitted inhibition curve with a large enough effect; inconclusive = small, poorly fitted or top-dose-only effect; inactive = no such curve, though single readings can be large or run the other way.
% is set by controls: 0 for no effect and ±100 for the full control effect; potency is the fitted concentration of half-maximal effect.

This assay has as its system Zika virus NS2B-NS3 protease (unlinked complex). As to the kind of experiment: Primary screen GU Rhodamine qHTS for Zika virus inhibitors: Unlinked NS2B-NS3 protease assay (AID 1347159). Note: nearly all actives have a fitted effect of over 60% in size. The settings on record: Recombinant ZIKV NS2B-NS3 protease, Rhodamine110 substrate fluorescence; series mostly up to 107 µM; activity change, negative = inhibition: at the top concentration. The source says: Avindra Nath, Ph.D., National Institute of Neurological Disorders and Stroke (NINDS), Bethesda, MD
Radhakrishnan Padmanabhan, Ph.D., Georgetown University (GU), Washington D.C.
Zika Virus causes congenital defects, including microcephaly and is associated with Guillain-Barre syndrome, eningoencephalitis and myelitis in infected adult. […] Using a target-based approach, we hope to establish a screening paradigm to uncover novel, cell-active NS2B-NS3 protease (Zika Virus) specific inhibitors from NCATS' collection of small molecules using qHTS.
Four assay panel was created to identify potential Zika Virus inhibitors. Namely, (1) GU unlinked NS2B-NS3 AMC tagged protease qHTS, (2) GU unlinked NS2B-NS3 Rhodamine tagged protease qHTS, (3) NINDS linked NS2B-NS3 AMC tagged protease qHTS, (4) NINDS linked NS2B-NS3 Rhodamine tagged protease qHTS. Active compounds were re-acquired and re-screened to confirm inhibition. Inhibitors were further screened against various confirmatory and counterscreens in dose response format.
Early Translation Branch (ETB)
National Center for Advancing Translational Sciences (NCATS), Rockville, MD
National Institute of Health (NIH), Bethesda, Maryland
Padmanabhan lab provided the NS2B hydrophilic domain and NS3 protease domain in a noncovalent complex used for the unlinked assay. Control compound aprotinin is obtained from Thermo Scientific (#78432; Waltham, Massachusetts). Rhodamine110 substrate ([N-Cbz]-Nle-Lys-Arg-Arg-Rhod110-Arg-Arg-Lys-Nle-[N-Cbz]) was purchased from either Genscript or Bachem.
1536-well Protease (Rhodamine110 Substrate) Assay:
Briefly, 3 microL of enzyme (25 nM final concentration), in assay buffer (10 mM Tris-HCl pH 8.0 with 0.01% Tween 20) were dispensed into a 1,536-well solid-bottom black plate (Greiner Bio One, Monroe, NC). Twenty-three nL of compounds (final concentration range 7.28 nM to 114 microM) or control Aprotinin (final concentration range 3.47 nM to 114 microM) were transferred via Wako Pin-tool (Wako Automation, Richmond, VA). Samples were incubated (room temperature, protected from light) for 15 minutes followed by a 1 microL Rhodamine110 substrate addition (1.5 microM final concentration). Plates were then immediately read on a ViewLux High-throughput CCD imager (PerkinElmer, Waltham, MA) equipped with FITC fluorescence optics (480(20) nm excitation, 540(25) nm emission), then incubated (room temperature, protected from light) for 15 minutes (~15% conversion). The change in fluorescence intensity over the 15-minute reaction period was normalized against no-inhibitor and no-enzyme controls and the resulting percent inhibition data were fitted to a 4-parameter Hill equation. Aprotinin was used as intraplate control.
As to `CCCCNC(=O)[C@@H]1Cc2ccccc2N1C(=O)[C@@H](N)CC`, the “activity change, negative = inhibition” value is 75.9%.

Turning to `CC1(C)CC[C@]2(C(=O)O)CC[C@]3(C)C(=CCC4[C@@]5(C)CC[C@H](O[C@@H]6O[C@H](C(=O)O)[C@@H](O)[C@H](O)[C@H]6O)C(C)(CO)C5CC[C@]43C)C2C1` (stereo not given in full), the “activity change, negative = inhibition” value is -11.5% [at 32.5 µM].

Consider `Cc1ccc(Sc2cncc3sc(C(N)=O)cc23)cc1`, for which the “activity change, negative = inhibition” value was 10.6%.

For `O=c1c2ccccc2nc2n1CCC2O` (stereo not given), the “activity change, negative = inhibition” value was -8.23% [at 171 µM].

`COc1cc(COC2OC(CO)C(O)C(O)C2O)cc(OC)c1O` (stereo not given): the “activity change, negative = inhibition” value is 14.6%.

With `CCCC(N[C@@H](C)C(=O)N1[C@H](C(=O)O)C[C@@H]2CCCC[C@@H]21)C(=O)OCC` (stereo not given in full), the “activity change, negative = inhibition” value is 11.8%.

`Cc1c(N2C(=O)c3ccc(C(=O)O)cc3C2=O)c(=O)n(-c2ccccc2)n1C`: the “activity change, negative = inhibition” value is 0%.

With `C=C1C[C@]23C[C@H]1CC[C@H]2[C@]1(C)CCC[C@@]2(CO)C(=O)O[C@H]([C@H]21)[C@@H]3O`, the “activity change, negative = inhibition” value was 11.4%.

Regarding `CC[C@H]1OC(=O)C[C@@H](O)[C@H](C)[C@@H](O[C@@H]2O[C@H](C)[C@@H](O)[C@H](N(C)C)[C@H]2O)[C@@H](CCN2C[C@H](C)C[C@H](C)C2)C[C@@H](C)C(=O)/C=C/C(C)=C/[C@@H]1CO[C@@H]1O[C@H](C)[C@@H](O)[C@@H](OC)[C@H]1OC`, the “activity change, negative = inhibition” value was -6.95%.

Turning to `O=C(NC[C@H](O)CN1CCc2ccccc2C1)c1cc(NC2COC2)ncn1`, the “activity change, negative = inhibition” value is 6.65%.

For the compound `COc1cc([C@H]2OC[C@]3(OC(C)=O)[C@@H](c4ccc(O[C@@H]5O[C@H](CO)[C@@H](O)[C@H](O)[C@H]5O)c(OC)c4)OC[C@H]23)ccc1O`, the “activity change, negative = inhibition” value is 22.5% [at 32.5 µM].

Take `CC1(C)CC[C@]2(C(=O)O)CC[C@]3(C)C(=CCC4[C@@]5(C)C[C@@H](O)[C@H](O)C(C)(C)C5CC[C@]43C)[C@@H]2[C@@H]1O` (stereo not given in full): the “activity change, negative = inhibition” value was 12.7% [at 57.1 µM].

For the compound `NCc1c[nH]c(=S)n1C1CCc2c(F)cc(F)cc2C1` (stereo not given), the “activity change, negative = inhibition” value was 33.9%.

Consider `CC(=O)[C@@H]1CC[C@]2(C(=O)O)CC[C@]3(C)C(CCC4[C@@]5(C)CC[C@H](O)C(C)(C)C5CC[C@]43C)C12` (stereo not given in full), for which the “activity change, negative = inhibition” value was -17.9% [at 57.1 µM].

On to `C=C1CCC2C(C)(COC3OC(COC(=O)CC(=O)O)C(O)C(O)C3O)CCCC2(C)C1CCC1=CCOC1=O` (stereo not given), for which the “activity change, negative = inhibition” value was -18.2% [at 57.1 µM].

As to `NC(=O)c1cccc(-c2cc(O)cc(OC(=O)NC3CCCCC3)c2)c1`, the “activity change, negative = inhibition” value is 78.2% [at 57.1 µM].

Consider `CC(=O)O[C@H](C[C@@H](C)[C@H]1C(=O)[C@H](O)[C@@]2(C)[C@@H]3CCC4C(C)(C)[C@@H](O[C@@H]5OC[C@H](O)[C@H](O)[C@H]5O)CC[C@@]45C[C@@]35CC[C@]12C)[C@@H]1OC1(C)C` (stereo not given in full), for which the “activity change, negative = inhibition” value was -7.25% [at 32.5 µM].

For `CCOC(=O)N1CCC(NCCNC(=O)c2ccccc2C)CC1`, the “activity change, negative = inhibition” value is -5.93%.

As for `C=C[C@H]1[C@H](O[C@@H]2O[C@H](CO)[C@@H](O)[C@H](O)[C@H]2O)OC=C(C(=O)OC)[C@H]1C[C@@H]1N[C@H](C(=O)O)Cc2c1[nH]c1ccccc21`, the “activity change, negative = inhibition” value is 100% [at 57.1 µM].

As for `Cn1ccnc1CCOC(c1cc2nccc(C(=O)O)c2[nH]1)c1ccccc1Cl` (stereo not given), the “activity change, negative = inhibition” value is 0%.

On to `CCOc1nc2cccc(C(=O)O)c2n1Cc1ccc(-c2ccccc2-c2noc(=O)[nH]2)cc1`, for which the “activity change, negative = inhibition” value was -10.6%.

On to `CC/C=C\C[C@H]1C(=O)C=C[C@@H]1CCCCCCCC(=O)O`, for which the Potency was 35.5 µM (active).

With `CC(C)(OC1OC(CO)C(O)C(O)C1O)C1CCC(O)(CO)C2CC(O)C(C)(O)C2C1` (stereo not given), the “activity change, negative = inhibition” value was 8.94% [at 57.1 µM].

`O=S(=O)(NC1CCNCC1)c1cc(S(=O)(=O)c2ccccc2)ccc1C(F)(F)F`: the “activity change, negative = inhibition” value was 14.7%.

As to `COc1cc(/C=C/C(=O)O[C@H]2[C@H](O)[C@@H](CO)O[C@@]2(CO)O[C@H]2O[C@H](COC(=O)c3ccc(O)cc3)[C@@H](O)[C@H](O)[C@H]2O)cc(OC)c1OC`, the “activity change, negative = inhibition” value was 16.9% [at 32.5 µM].

For `O=C1N(CC2CCCCN2)CCN1c1ccccc1` (stereo not given), the “activity change, negative = inhibition” value is 8.86%.

Turning to `CC1(C)O[C@]23C[C@H]1C[C@H](OC(=O)c1ccoc1)[C@]2(C)[C@@H](OC(=O)c1ccoc1)CCC3(C)O` (stereo not given in full), the “activity change, negative = inhibition” value is 4.92% [at 57.1 µM].

Consider `CC12CC34C=CC(=O)C(C)(CCC(=O)O)C3C(CC1C4)O2` (stereo not given), for which the “activity change, negative = inhibition” value is 12.3%.

Turning to `O=c1c2cccnc2n(-c2cccc([N+](=O)[O-])c2)c(=O)n1Cc1ccncc1`, the “activity change, negative = inhibition” value is 59.6%.

As to `NCCOCCOCCNC(=O)Cc1ccc(Nc2nc(NCc3ccc(F)cc3)nc(NCC3CCCCC3)n2)cc1`, the “activity change, negative = inhibition” value was -62.3%.

In the case of `Cn1c(=O)c2nc(/C=C/c3cccc(Cl)c3)n(C)c2n(C)c1=O`, the “activity change, negative = inhibition” value was 0% [at 229 µM].

Consider `C/C=C/C=C/C(CC(=O)O)Nc1ccc(C=O)cc1` (stereo not given), for which the Potency is 11.2 µM (active).

For `C=C(C)[C@@H](C)[C@H]1O[C@]23C[C@]4(CO2)C(CCC2[C@@]5(C)CC[C@H](O[C@@H]6OC[C@H](O)[C@H](O[C@@H]7O[C@H](CO)[C@@H](O)[C@H](O)[C@H]7O)[C@H]6O[C@@H]6O[C@@H](CO)[C@H](O)[C@H]6O)C(C)(C)C5CC[C@]24C)C3[C@@](C)(O)[C@@H]1OC(C)=O` (stereo not given in full), the “activity change, negative = inhibition” value is -24.2% [at 32.5 µM].

Turning to `COc1ccc(/C=C/C(=O)O[C@@H]2[C@@H](O)[C@H](C)O[C@@H](OC3C4C=COC(O[C@@H]5O[C@H](CO)[C@@H](O)[C@H](O)[C@H]5O)C4C4(CO)OC34)[C@@H]2O)cc1OC` (stereo not given in full), the “activity change, negative = inhibition” value was -2.42% [at 32.5 µM].

In the case of `COc1ccc(C(=O)O[C@H]2CC(C)=CC[C@@]3(C)[C@@H](OC(C)=O)C[C@@](O)(C(C)C)[C@H]23)cc1`, the “activity change, negative = inhibition” value is -12.8% [at 57.1 µM].

Regarding `C=C1CC[C@@H]2[C@](C)(CC[C@H](O)[C@@]2(C)CCC=C(C)C)[C@@H]1Cc1c[nH]c2ccccc12`, the “activity change, negative = inhibition” value is -2.06% [at 57.1 µM].

As for `COC1=Cc2c(nc3n(c2=O)C(C)C(=O)NC3(O)C(C)C)OC=C1` (stereo not given), the “activity change, negative = inhibition” value is 10.6%.

For the compound `Cc1nn(C)c2c1C(c1ccc(C(F)(F)F)cc1)C(C#N)=C(N)O2` (stereo not given), the “activity change, negative = inhibition” value is -1.07%.

Turning to `CC1(C)CC(=O)N(CCCCN2CCN(c3ncccn3)CC2)C(=O)C1`, the “activity change, negative = inhibition” value was 49.7%.

With `O=C(O)c1cnn(-c2nc3cc(OC(F)(F)F)c(Cl)cc3[nH]2)c1`, the Potency was 5.01 µM (active).
